The panel holds about 83,000 compounds, 20% with a hit somewhere; the sample as a whole holds those more often.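 Percent growth is the endpoint: 0 to 100 indicates growth inhibition (40 means 60% inhibition), 0 means no net growth, and negative values indicate cell death.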 A number with no mark means an inactive call. The source made the active and inactive calls. Rule for the calls: active = growth percent below 10; inactive = the rest.
How the values were obtained:
Test in all cases: NCI-60 one-dose screen, 48 h (100 = growth as untreated, 0 = no growth, -100 = all killed)
Details in all cases: 10 µM unless noted
SR leukemia = tested on: SR leukemia
RPMI-8226 leukemia = tested on: RPMI-8226 leukemia
OVCAR-8 ovarian = tested on: OVCAR-8 ovarian
OVCAR-5 ovarian = tested on: OVCAR-5 ovarian
OVCAR-4 ovarian = tested on: OVCAR-4 ovarian
SK-OV-3 ovarian = tested on: SK-OV-3 ovarian
IGROV1 ovarian = tested on: IGROV1 ovarian
OVCAR-3 ovarian = tested on: OVCAR-3 ovarian
HS 578T breast = tested on: HS 578T breast
NCI/ADR-RES ovarian = tested on: NCI/ADR-RES ovarian
T-47D breast = tested on: T-47D breast
BT-549 breast = tested on: BT-549 breast
MDA-MB-435 melanoma = tested on: MDA-MB-435 melanoma
SW-620 colon = tested on: SW-620 colon
MCF7 breast = tested on: MCF7 breast
HCT-116 colon = tested on: HCT-116 colon
HCC-2998 colon = tested on: HCC-2998 colon
KM12 colon = tested on: KM12 colon

Structure (SMILES)	growth (SR leukemia)	growth (RPMI-8226 leukemia)	growth (OVCAR-8 ovarian) [%]	growth (OVCAR-5 ovarian) [%]	growth (OVCAR-4 ovarian) [%]	growth (SK-OV-3 ovarian)	growth (IGROV1 ovarian)	growth (OVCAR-3 ovarian)	growth (HS 578T breast)	growth (NCI/ADR-RES ovarian)	growth (T-47D breast)	growth (BT-549 breast)	growth (MDA-MB-435 melanoma)	growth (SW-620 colon)	growth (MCF7 breast)	growth (HCT-116 colon)	growth (HCC-2998 colon)	growth (KM12 colon)
O=C(O)c1ccc(-n2cc(CNc3ccc(C(F)(F)F)cc3)c(-c3ccccc3)n2)cc1	84.1%	76.6%	79.8	119	95.4	103%	111%	96.1%	93.7%	101%	79.2%	99.1%	90.8%	98.2%	81.8%	101%	108%	84.7%
COc1cccc(/C=C2\SC(N3CCN(c4ccccn4)CC3)=NC2=O)c1	89.7%	85.8%	100	113	110	111%	103%	100%	95.8%	103%	95%	112%	108%	97.9%	94.8%	103%	99.4%	97.4%
CCOC(=O)C1=C(C)NC(=O)NC1c1ccc(OCC(=O)N/N=C/c2ccc(Cl)cc2)cc1 (centres undefined)	68.7%	90.1%	95.2	87.9	95.1	88.9%	94.9%	99.8%	86.6%	106%	87.1%	87.5%	90.6%	94.2%	90.1%	94.2%	97.5%	96.3%
CCOP(=O)(CCN1CCN(CCCCCOc2cc3c(cc2OC)C(=O)N2CCC[C@H]2C=N3)CC1)OCC	28.7%	-10.5% (active)	83.4	106	87.8	118%	-26% (active)	119%	84.5%	88.5%	46%	52.5%	93.7%	63.5%	35.9%	80.1%	80.8%	111%
CN=S(=O)(NC(=O)c1ccc(Cl)cc1Cl)c1ccc(Br)s1 (centres undefined)	94.3%	98%	97.6	95.3	103	111%	101%	109%	97.8%	99.3%	95.8%	103%	97.6%	98.8%	101%	102%	111%	110%
CCc1cccc(C)c1NC(=O)c1sc2nc3c(cc2c1N)C(=O)CCC3	2.24% (active)	9.64% (active)	27.9	29.2	76.3	10.4%	30.7%	-26% (active)	24.8%	8.17% (active)	24.4%	46.8%	-27.5% (active)	28.7%	20.3%	31.6%	10.2%	19%
CC(=O)Nc1ccc2c(c1)/C(=C\C=C/c1ccc([N+](C)(C)C)cc1)c1ccccc1-2	90%	73.6%	57.4	53.9	28.1	70.2%	67.1%	78%	25.3%	101%	41.4%	94.6%	96%	99%	60.4%	70.3%	114%	97.1%
CS(=O)(=O)N(c1cc(-c2ccc3ncnc(Nc4cccc(Cl)c4)c3c2)cnc1Cl)S(C)(=O)=O	22.8%	-6.09% (active)	23.8	12.1	43.3	-11.1% (active)	-38.3% (active)	11.1%	-3.12% (active)	42.2%	-2.25% (active)	-8.61% (active)	15.9%	20.4%	4.87% (active)	12.1%	23.9%	21.3%
COc1ncc(-c2ccc3ncnc(Nc4cccc(Cl)c4)c3c2)cc1N(S(C)(=O)=O)S(C)(=O)=O	92.6%	55.8%	73.8	43.2	77.3	52.2%	-28.6% (active)	54.9%	49.7%	72.7%	18.5%	78.1%	77.7%	75.7%	27.7%	81.2%	76.4%	81.1%
O=C(CCl)NCCNc1nccc(Nc2ccc(S(=O)(=O)Nc3ccccn3)cc2)n1	19.4%	14.8%	32.7	15.7	29.4	61.9%	8.94% (active)	-6.7% (active)	73.1%	46.5%	9.1% (active)	-5.35% (active)	7.62% (active)	8.07% (active)	11%	-44.6% (active)	99.7%	34%
COc1cc(OC)c(C(=O)/C=C/c2cccc(C(F)(F)F)c2)c(OC)c1	6.07% (active)	1.61% (active)	14.1	42.4	31.4	42.1%	11.8%	17.5%	15.4%	17.1%	16.4%	-2.51% (active)	16.2%	0.796% (active)	17%	2.79% (active)	29.1%	11%
CNC(=O)Cc1nc(-c2cccc(NS(=O)(=O)c3c(F)cccc3F)c2F)c(-c2ccnc(Nc3ccccc3)n2)s1	76.4%	101%	57.8	32.9	124	29.9%	17.5%	77.2%	64.5%	104%	60.2%	103%	48.3%	66.8%	86.2%	9.43% (active)	84.6%	70.2%
O=C(CN1CCOCC1)Nc1ccc(-c2nc3ccccc3s2)cc1	102%	94%	102	93.4	101	121%	106%	96.3%	110%	105%	93.3%	104%	108%	108%	48.8%	96.1%	88%	107%
O=S(=O)(NCCCNc1cc(-c2cn(-c3ccccc3)nc2-c2cccc(O)c2)ccn1)c1ccc(Br)cc1	-12.4% (active)	3.52% (active)	19.1	23.4	37.4	20.7%	22.4%	22%	-3.87% (active)	16.2%	12.5%	7.68% (active)	9.98% (active)	10.7%	7.31% (active)	9.44% (active)	-62.4% (active)	7.88% (active)
Nc1nc(N)c2nc(CNc3ccc(C(=O)CC(CCC(=O)O)C(=O)O)cc3)cnc2n1 (centres undefined)	28.6%	58.3%	14.8	53.1	79.9	52%	-58.5% (active)	49.8%	82.4%	25.6%	49.5%	63.3%	34.4%	25.7%	22.8%	21.6%		32.2%
Cc1cccc(-n2c(C)nc3ccc(NC(=O)NCCCl)cc3c2=O)c1	95.9%	97.6%	107	107	107	102%	102%	105%	99.4%	95.5%	103%	101%	99.2%	97.3%	86.1%	103%		106%
COc1cc(-c2nc(-c3nc4ccccc4[nH]3)cc3c2[nH]c2ccccc23)cc(OC)c1OC	45.2%	-4.95% (active)	13.2	88.8	59.5	104%	18.9%	31.7%	55.8%	32.2%	25%	27%	31.1%	56.5%	42.6%	23%	57.3%	18.7%

Source: PubChem BioAssay (NCI)
